Consider three substances from ChEMBL document CHEMBL1201862, “PubChem BioAssay data set” (2004).

Out of some 53,000 sequences screened, about 4,900 (9.2%) were called active. No stated cut-off is given here; in the data, active = GI50 up to about 1.1 µM and inactive = higher. Many of the other results were omitted from the sample, so actives are more common in it than they were. Results with a measured potency or affinity are listed apart.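 Five compound concentrations were applied to cells in 96-well plates for 48 hours; endpoints were derived by simple linear interpolation of the resulting dose-response curve. Here, GI50 denotes the concentration required for 50% inhibition of growth.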

For this assay, the system named is NCI-H522. Kind of assay: NCI tumour cell line growth inhibition, 48 h.
For MERCURIC CHLORIDE, CHEMBL1374360, the GI50 turned out to be 0.518 µM.

DICHLORODIPHENYLSTANNANE, CHEMBL1088185: the GI50 turned out to be 1 µM. The substance DIBUTYLDICHLOROSTANNANE, CHEMBL1088184 gave a GI50 of 0.13 µM.
